Results as given in PubChem BioAssay AID449762 (Southern Research Specialized Biocontainment Screening …, 2010).
About 1,900 (0.58%) of roughly 330,000 compounds were called active. Roughly 4% stayed inconclusive and do not appear here. No stated cut-off is given here; in the data, inconclusive means inhibition above about 70% without an active follow-up result; inactive means below that. Only a sample is shown. Measured potencies and affinities stand elsewhere.

Test: M. tuberculosis growth inhibition, HTS (AID 449762);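 further: bacterial growth assessed after seven days of incubation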
Conditions: M. tuberculosis H37Rv growth inhibition, 7H9 media; at 25 µM; active compounds read high

| SMILES | inhibition |
| --- | --- |
| O=C(CN(C(=O)CNC(=O)c1cccs1)c1ccc(F)cc1)NC1CCCC1 | -5.64% (inactive) |
| Cc1ccc(C(=O)Nc2cnc3sc(C)nn3c2=O)cc1 | -8.53% (inactive) |
| CC1=C(C(=O)OCC2CCCO2)C(c2ccc(C)cc2)C2=C(CCCC2=O)N1 (stereo unspecified) | -4.69% (inactive) |
| COc1ccc(C2COc3cc(O)ccc3C2)c(OC)c1O (stereo unspecified) | -7.8% (inactive) |
| CCCCSc1nnc(CSc2nc3nc(C)cc(C)n3n2)o1 | -4.57% (inactive) |
| CCCSc1nnc(CSc2nc3nc(C)cc(C)n3n2)o1 | 6.82% (inactive) |
| CC1Cn2c(nc3sc4c(c3c2=O)CCC4)N1CCO (stereo unspecified) | 3.69% (inactive) |
| Cc1ccc(C(=O)N2CCN(c3ccc(C(F)(F)F)cn3)CC2)cc1 | -8.18% (inactive) |
| O=C(c1ccccn1)N1CCN(c2ccc(C(F)(F)F)cn2)CC1 | -9.2% (inactive) |
| CS(=O)(=O)N(CC(=O)Nc1ccc(C(N)=O)cc1)C1CCCCC1 | 0.92% (inactive) |
| CN(CC(=O)Nc1cccc(F)c1)C(=O)CCN1C(=O)C2CC=CCC2C1=O (stereo unspecified) | -7.97% (inactive) |
| Cc1ccc(C(=O)N2CCC3(CC2)NCCc2[nH]cnc23)cc1 | 0.45% (inactive) |
| CCOC(=O)c1c(-c2ccccc2)c2cc(OC)ccc2n1CCCN(C)C | 47.1% (inactive) |
| Cn1c(=O)c(C(=O)NNC(=O)c2ccccc2Cl)c(O)c2ccccc21 | 53.6% (inactive) |
| Cn1c(=O)c(C(=O)NNC(=O)c2ccccc2Br)c(O)c2ccccc21 | 45.1% (inactive) |
| Cc1ccc(C(=O)N/C(=C\c2cccs2)c2nc3ccccc3[nH]2)cc1 | -6.82% (inactive) |
| Cc1ccc(C(=O)N/C(=C\c2cccnc2)c2nc3ccccc3[nH]2)cc1 | -7.38% (inactive) |
| CC(C)[C@@]1(c2ccc(Cl)cc2)ON(c2ccccc2C(F)(F)F)C1=O | -3.69% (inactive) |
| CCn1c(C)c(C)c2cc(C(=O)NCCCN3CCCC3)ccc21 | -0.8% (inactive) |
| O=C(NC(=S)Nc1nc2c(s1)CCCC2)c1ccccc1 | 2.45% (inactive) |
| O=C(Nc1nc2c(s1)CCCC2)Oc1ccccc1 | -2.24% (inactive) |
| O=C(COc1ccc([N+](=O)[O-])cc1)N/N=C/c1cc([N+](=O)[O-])ccc1N1CCOCC1 | 3.18% (inactive) |
| CCC(C)NC(=O)CNC(=S)N(Cc1ccccc1)Cc1cccnc1 (stereo unspecified) | -7.33% (inactive) |
| Cc1ccc(NCC(O)C(O)C(O)CO)cc1C (stereo unspecified) | -7.11% (inactive) |
| COc1ccc(N(C(=O)/C=C/C(=O)Nc2cc(C)on2)C(C(=O)NC2CCCC2)c2ccccc2C)cc1 (stereo unspecified) | 40% (inactive) |
| Cc1cc(NC(=O)CCC(=O)N(c2ccccc2)C(C(=O)NC2CCCC2)c2ccccc2C)no1 (stereo unspecified) | 0.1% (inactive) |
